# Data: the supplement of paper PMC7724964
# ± gives the standard deviation of the averaged measurements.
# Assays:
# Assay in all cases: phage ELISA signal ratio (GST-PRM binding over GST background); higher = stronger binding of peptide-phage to the PRM
# [1] = biological target: T1, ALDOA 1-364 Glycolytic (domain begin residue: 1, domain end residue: 364), P04075
# T1 chain: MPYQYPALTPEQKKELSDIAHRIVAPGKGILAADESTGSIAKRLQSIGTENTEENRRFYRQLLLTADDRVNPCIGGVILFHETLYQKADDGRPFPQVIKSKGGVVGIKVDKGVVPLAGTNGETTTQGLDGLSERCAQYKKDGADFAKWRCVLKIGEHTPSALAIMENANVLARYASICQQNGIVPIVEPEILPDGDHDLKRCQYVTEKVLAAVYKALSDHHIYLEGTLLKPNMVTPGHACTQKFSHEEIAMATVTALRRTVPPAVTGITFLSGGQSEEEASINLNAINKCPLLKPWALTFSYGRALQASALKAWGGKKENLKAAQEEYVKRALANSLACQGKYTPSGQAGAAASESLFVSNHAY
# Experimental: (§1)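 Phage-displayed random hexadecapeptides (Cys-free, flanked by invariant Gly linkers, fused to the M13 P8 major coat protein) were selected over 5 rounds against GST-fused human PRM domains. Individual clones from rounds 4-5 were tested by phage ELISA, and positive clones binding the target but not GST were sequenced. Values are the ELISA signal ratio of target over background (GST); the background signal is given separately.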
# [2] = biological target: T2, ARID4A 568-634 Tudor-knot (domain begin residue: 568, domain end residue: 634), P29374
# T2 chain: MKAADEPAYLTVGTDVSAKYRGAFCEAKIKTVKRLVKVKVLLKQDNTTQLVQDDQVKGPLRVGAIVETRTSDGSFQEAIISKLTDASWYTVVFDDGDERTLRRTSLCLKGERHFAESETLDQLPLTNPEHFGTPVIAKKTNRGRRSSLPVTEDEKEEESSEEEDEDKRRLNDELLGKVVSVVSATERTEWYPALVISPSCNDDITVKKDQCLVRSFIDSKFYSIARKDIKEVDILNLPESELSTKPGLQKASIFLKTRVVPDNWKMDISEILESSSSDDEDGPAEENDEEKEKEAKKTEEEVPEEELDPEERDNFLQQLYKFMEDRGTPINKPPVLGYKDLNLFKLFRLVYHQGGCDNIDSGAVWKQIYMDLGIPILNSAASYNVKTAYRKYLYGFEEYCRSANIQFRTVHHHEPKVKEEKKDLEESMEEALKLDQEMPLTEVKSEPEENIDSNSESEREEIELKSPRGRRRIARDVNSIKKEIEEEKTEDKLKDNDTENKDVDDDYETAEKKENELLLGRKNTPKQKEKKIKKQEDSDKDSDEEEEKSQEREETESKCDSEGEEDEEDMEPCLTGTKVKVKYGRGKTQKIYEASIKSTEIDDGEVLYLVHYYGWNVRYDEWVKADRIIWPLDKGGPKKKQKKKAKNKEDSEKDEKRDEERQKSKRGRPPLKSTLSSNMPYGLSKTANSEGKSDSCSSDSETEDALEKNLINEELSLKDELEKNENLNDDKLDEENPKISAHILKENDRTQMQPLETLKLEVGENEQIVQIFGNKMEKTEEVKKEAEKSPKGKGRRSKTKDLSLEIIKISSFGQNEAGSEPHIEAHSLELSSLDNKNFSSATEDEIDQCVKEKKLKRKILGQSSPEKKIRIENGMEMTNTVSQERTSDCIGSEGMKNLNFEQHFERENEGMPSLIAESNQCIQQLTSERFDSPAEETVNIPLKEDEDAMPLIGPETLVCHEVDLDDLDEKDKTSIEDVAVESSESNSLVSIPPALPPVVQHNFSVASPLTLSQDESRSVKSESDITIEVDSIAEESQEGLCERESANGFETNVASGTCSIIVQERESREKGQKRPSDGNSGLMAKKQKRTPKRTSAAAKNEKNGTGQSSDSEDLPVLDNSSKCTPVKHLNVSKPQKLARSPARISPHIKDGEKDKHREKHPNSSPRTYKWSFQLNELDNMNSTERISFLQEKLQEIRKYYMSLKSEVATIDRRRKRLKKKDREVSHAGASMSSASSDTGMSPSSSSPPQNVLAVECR
# Experimental: as §1
# [3] = biological target: T3, ZGPAT 120-268 zf-CCCH+TUDOR (domain begin residue: 120, domain end residue: 268), Q8N5A5
# T3 chain: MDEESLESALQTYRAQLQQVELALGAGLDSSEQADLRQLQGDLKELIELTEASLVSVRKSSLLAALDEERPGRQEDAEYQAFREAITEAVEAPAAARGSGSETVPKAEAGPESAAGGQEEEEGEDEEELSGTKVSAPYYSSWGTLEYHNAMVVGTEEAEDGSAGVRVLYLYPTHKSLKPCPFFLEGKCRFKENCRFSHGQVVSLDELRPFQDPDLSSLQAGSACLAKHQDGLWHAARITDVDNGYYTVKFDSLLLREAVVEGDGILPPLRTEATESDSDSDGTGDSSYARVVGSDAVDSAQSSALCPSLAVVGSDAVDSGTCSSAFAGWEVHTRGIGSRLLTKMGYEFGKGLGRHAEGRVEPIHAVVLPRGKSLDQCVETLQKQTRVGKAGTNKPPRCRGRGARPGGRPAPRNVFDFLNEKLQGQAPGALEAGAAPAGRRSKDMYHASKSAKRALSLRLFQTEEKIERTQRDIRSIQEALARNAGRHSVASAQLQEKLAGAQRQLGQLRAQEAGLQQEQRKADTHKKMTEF
# Experimental: as §1
# [4] = biological target: KMT2C 1055-1137 PHD (domain begin residue: 1055, domain end residue: 1137)
# Experimental: as §1
# [5] = biological target: KMT2C 995-1055 PHD (domain begin residue: 995, domain end residue: 1055)
# Experimental: as §1
# [6] = biological target: SETD1A 2-220 RRM_1 (domain begin residue: 2, domain end residue: 220), O15047
# Chain of SETD1A 2-220 RRM_1 (domain begin residue: 2, domain end residue: 220), O15047 (O15047 whole entry): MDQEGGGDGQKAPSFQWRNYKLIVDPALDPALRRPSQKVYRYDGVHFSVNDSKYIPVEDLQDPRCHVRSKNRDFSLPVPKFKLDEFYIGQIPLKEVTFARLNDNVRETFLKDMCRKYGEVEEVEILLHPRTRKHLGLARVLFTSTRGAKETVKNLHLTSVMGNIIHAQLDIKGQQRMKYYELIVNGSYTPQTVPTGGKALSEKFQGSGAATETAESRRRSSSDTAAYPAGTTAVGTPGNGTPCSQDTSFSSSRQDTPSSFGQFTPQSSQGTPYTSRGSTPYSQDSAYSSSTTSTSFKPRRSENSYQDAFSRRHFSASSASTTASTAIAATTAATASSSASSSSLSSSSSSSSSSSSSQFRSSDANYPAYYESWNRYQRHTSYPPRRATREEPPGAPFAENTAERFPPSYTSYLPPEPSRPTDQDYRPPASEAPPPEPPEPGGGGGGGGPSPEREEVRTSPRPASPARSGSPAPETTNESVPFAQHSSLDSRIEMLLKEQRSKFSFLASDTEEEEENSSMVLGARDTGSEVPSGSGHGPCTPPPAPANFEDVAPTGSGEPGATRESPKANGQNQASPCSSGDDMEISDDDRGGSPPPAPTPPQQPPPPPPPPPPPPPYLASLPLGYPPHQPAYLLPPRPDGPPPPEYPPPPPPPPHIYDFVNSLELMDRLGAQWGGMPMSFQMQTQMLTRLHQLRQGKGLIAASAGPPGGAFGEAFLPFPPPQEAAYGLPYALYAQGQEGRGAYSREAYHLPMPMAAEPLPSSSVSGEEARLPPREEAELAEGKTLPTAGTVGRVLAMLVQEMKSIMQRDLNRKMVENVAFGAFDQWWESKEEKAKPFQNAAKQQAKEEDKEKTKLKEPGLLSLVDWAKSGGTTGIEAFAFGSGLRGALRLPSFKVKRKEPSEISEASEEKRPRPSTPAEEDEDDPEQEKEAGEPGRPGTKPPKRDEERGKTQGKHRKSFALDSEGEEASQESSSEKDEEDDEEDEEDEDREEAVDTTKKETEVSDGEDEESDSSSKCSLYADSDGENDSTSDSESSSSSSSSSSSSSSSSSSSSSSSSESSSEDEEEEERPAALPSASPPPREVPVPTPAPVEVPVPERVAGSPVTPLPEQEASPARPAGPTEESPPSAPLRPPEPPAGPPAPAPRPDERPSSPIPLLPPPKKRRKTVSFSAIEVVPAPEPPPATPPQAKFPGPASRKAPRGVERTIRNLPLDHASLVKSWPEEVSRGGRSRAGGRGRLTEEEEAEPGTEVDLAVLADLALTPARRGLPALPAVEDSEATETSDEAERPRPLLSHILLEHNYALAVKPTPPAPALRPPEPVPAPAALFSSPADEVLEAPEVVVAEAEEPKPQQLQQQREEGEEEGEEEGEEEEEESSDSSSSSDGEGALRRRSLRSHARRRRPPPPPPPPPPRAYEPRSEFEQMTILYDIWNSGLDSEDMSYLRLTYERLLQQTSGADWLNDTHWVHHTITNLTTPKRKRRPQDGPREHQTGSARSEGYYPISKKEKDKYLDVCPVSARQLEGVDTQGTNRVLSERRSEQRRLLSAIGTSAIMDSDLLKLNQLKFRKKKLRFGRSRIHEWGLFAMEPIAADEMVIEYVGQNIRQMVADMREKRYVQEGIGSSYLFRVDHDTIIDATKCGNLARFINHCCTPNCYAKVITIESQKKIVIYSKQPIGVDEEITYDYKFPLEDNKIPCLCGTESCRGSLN
# Experimental: as §1
# [7] = biological target: T4, TDRD1 261-449 TUDOR (domain begin residue: 261, domain end residue: 449), Q9BXT4
# T4 chain: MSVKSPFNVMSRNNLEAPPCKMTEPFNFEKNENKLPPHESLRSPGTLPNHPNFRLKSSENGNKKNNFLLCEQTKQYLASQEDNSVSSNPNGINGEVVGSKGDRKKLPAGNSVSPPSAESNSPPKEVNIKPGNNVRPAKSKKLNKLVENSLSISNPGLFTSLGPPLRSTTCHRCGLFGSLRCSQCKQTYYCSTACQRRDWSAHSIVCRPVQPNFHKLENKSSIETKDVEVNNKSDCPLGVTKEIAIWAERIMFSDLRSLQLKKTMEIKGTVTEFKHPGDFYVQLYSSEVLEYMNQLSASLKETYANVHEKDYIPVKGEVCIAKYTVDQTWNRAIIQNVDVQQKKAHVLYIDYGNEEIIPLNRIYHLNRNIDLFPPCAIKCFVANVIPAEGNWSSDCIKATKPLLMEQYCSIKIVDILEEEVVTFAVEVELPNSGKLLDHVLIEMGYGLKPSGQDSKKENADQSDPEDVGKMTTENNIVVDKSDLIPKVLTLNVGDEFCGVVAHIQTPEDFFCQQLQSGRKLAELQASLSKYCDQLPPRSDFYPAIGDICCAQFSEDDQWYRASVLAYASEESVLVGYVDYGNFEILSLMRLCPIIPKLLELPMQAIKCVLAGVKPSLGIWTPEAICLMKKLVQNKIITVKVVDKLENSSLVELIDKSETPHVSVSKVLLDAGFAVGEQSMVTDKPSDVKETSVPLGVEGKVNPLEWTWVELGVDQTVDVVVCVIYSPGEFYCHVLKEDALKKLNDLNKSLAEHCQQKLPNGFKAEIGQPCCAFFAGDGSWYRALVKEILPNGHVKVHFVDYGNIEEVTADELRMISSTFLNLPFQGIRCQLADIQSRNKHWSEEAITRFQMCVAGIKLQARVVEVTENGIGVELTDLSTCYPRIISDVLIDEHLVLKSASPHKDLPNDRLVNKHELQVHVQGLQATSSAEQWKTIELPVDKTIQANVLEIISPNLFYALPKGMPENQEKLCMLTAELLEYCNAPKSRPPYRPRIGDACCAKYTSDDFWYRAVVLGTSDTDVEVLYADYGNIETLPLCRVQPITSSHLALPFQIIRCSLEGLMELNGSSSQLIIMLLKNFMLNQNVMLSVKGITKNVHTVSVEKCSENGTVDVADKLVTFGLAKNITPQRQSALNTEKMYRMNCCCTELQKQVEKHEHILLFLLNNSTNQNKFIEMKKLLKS
# Experimental: as §1
# [8] = biological target: T5, TDRKH 290-430 TUDOR+SNase (domain begin residue: 290, domain end residue: 430), Q9Y2W6
# T5 chain: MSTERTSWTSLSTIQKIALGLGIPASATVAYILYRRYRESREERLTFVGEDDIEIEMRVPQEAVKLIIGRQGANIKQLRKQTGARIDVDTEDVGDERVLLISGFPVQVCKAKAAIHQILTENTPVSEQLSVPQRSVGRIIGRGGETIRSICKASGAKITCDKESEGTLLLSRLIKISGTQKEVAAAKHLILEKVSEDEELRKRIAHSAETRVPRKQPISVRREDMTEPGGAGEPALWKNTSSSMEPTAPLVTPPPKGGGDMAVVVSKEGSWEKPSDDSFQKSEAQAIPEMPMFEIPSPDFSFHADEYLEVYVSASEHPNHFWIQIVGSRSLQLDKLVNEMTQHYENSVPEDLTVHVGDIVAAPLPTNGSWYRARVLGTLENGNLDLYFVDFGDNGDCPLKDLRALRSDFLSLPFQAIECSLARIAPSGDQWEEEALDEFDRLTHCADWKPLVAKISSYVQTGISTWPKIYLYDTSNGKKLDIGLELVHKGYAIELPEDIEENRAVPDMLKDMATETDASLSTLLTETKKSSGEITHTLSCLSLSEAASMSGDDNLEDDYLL
# Experimental: as §1
binder,measurement,setting,value
EFLWDPVQEMHVMVNE,phage ELISA signal ratio,[1],5.28
WVYENGEWEWTFPPSA,phage ELISA signal ratio,[1],17.8
WVMPGMEELNIFENMF,phage ELISA signal ratio,[2],3.49
QQVVDMQQMWQQWIEI,phage ELISA signal ratio,[2],4.93
MLHDGWLMPGMTHSVN,phage ELISA signal ratio,[2],8.8
same,phage ELISA signal ratio,[3],4.63
HFIELMYDAPEMHMPW,phage ELISA signal ratio,[2],5.33 ± 1.7
same,phage ELISA signal ratio,[4],6.76
STDIWDMWREWNEIDM,phage ELISA signal ratio,[2],9.5 ± 0.67
same,phage ELISA signal ratio,[4],6.74
same,phage ELISA signal ratio,[5],5.38
same,phage ELISA signal ratio,[6],12
same,phage ELISA signal ratio,[7],9.16
same,phage ELISA signal ratio,[8],6.85
WVQDTWGEGWSYTVQE,phage ELISA signal ratio,[1],20.2
YYWDTILVDNPEWHQL,phage ELISA signal ratio,[2],4.22
DYMSHLFDTMSGVQFQ,phage ELISA signal ratio,[2],6.29
same,phage ELISA signal ratio,[7],8.02
